Measurements published in PubChem BioAssay (EPA / NIEHS).
Inconclusive results are not listed. Active and inactive are the calls of the source. Rule for the calls, unless noted: active = hit-call score of the fitted dose curve at least 0.9, where 1 is the maximum; inconclusive = response in the unintended direction; inactive = score below 0.9.

Legend:
[1] = molecular target: Estrogen receptor (Homo sapiens) (UniProt P03372); test: ATG_ERa_TRANS: Attagene TRANS-FACTORIAL HepG2 Assay for human Estrogen Receptor alpha (ERa) (AID 2282970); conditions: HepG2 Attagene TRANS ERa GAL4 reporter, mRNA
Outline: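 After 24 h of compound treatment, RNA from HepG2 cells bearing transfected GAL4-UAS reporter constructs is converted to cDNA, amplified and fluorescently labelled. Capillary electrophoresis resolves the ERa-linked reporter; DMSO serves as negative control.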

[2] = molecular target: X-box-binding protein 1 (Homo sapiens) (UniProt P17861); test: ATG_Xbp1_CIS: Attagene CIS-FACTORIAL HepG2 Assay for human X-box Binding Protein 1 (XBP1) (AID 2282972; active = hit-call score of the fitted dose curve at least 0.9, where 1 is the maximum; inactive = score below 0.9); conditions: HepG2 XBP1 cis-element reporter, Attagene multiplex; actives raise or lower the signal
X-box-binding protein 1 (Homo sapiens), sequence (P17861 whole entry, looked up): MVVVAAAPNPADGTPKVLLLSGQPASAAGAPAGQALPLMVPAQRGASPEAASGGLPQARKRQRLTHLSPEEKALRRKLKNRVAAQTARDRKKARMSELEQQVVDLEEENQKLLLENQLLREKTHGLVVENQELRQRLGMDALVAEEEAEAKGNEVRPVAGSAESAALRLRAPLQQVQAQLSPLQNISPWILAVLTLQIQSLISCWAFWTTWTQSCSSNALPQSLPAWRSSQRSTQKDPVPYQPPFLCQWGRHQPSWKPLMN
Outline: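 HepG2, transient MRTU transfection (cis-promoter driven), 24 h compound exposure. Total RNA → oligo(dT) RT → PCR → 6-FAM labeling → HpaI cut → CE. Bidirectional fit vs DMSO.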

[3] = molecular target: Glucocorticoid receptor (Homo sapiens) (UniProt P04150); test: ATG_GR_TRANS: Attagene TRANS-FACTORIAL HepG2 Assay for human Glucocorticoid Receptor (GR) (AID 2282978); conditions: HepG2 Attagene TRANS GR reporter, mRNA transcription;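 note: activators score as hits since higher reporter transcript over DMSO is fitted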
Glucocorticoid receptor (Homo sapiens), sequence (P04150 whole entry, looked up, the tested form may be a part): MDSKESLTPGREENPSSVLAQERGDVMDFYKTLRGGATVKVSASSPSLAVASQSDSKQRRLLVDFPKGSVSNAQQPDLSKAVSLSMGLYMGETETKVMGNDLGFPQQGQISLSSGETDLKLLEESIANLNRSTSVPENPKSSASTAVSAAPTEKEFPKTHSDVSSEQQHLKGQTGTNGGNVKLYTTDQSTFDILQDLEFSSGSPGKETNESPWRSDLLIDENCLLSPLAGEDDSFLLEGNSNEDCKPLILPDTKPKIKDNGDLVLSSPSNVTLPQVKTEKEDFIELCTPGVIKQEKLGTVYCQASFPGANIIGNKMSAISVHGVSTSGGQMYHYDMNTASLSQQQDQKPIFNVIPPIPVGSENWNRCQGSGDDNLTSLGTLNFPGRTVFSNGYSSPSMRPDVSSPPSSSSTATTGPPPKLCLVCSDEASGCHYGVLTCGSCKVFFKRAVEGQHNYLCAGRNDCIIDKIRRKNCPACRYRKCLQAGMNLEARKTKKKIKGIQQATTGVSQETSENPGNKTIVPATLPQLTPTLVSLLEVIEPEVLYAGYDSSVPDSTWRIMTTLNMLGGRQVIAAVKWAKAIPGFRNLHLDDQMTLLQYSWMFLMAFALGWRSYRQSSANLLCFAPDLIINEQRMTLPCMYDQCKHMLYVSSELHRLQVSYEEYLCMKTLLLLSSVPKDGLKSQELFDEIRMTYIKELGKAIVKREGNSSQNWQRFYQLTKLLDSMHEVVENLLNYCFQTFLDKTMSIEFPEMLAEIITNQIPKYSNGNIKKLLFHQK
Outline: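 Readout is reporter transcript from a chimeric GR-Gal4 acting on GAL4-UAS in transfected human HepG2 liver cells after 24 h exposure, quantified by RT-PCR and capillary electrophoresis. Activation fitted upward against DMSO.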

[4] = molecular target: Bile acid receptor (Homo sapiens) (UniProt Q96RI1); test: ATG_FXR_TRANS: Attagene TRANS-FACTORIAL HepG2 Assay for Farnesoid X Receptor (FXR) (AID 2282979); conditions: HepG2 Attagene TRANS FXR-GAL4 reporter transcription;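 note: hits raise reporter mRNA above DMSO so AC50 marks FXR activation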
Bile acid receptor (Homo sapiens), sequence (Q96RI1 whole entry, looked up, the tested form may be a part): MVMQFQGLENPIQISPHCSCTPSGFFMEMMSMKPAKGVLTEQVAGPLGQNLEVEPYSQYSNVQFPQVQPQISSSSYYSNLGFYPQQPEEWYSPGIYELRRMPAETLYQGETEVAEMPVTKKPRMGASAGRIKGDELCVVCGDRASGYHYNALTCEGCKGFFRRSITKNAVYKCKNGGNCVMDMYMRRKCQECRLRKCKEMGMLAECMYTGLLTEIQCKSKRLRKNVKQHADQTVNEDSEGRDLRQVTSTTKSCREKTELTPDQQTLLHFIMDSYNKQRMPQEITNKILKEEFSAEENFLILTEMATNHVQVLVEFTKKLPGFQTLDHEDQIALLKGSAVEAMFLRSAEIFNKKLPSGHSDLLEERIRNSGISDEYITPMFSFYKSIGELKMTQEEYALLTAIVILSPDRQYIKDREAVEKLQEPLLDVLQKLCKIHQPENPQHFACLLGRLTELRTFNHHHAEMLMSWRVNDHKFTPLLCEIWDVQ
Outline: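 Read-out: fluorescent reporter transcripts quantified by capillary electrophoresis after RT-PCR of total RNA. Source cells were HepG2 transiently carrying chimeric NR-GAL4 plus GAL4-UAS reporter units, dosed 24 h. Activity fitted upward relative to DMSO baseline.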

[5] = molecular target: Oxysterols receptor LXR-alpha (Homo sapiens) (UniProt Q13133); test: ATG_LXRa_TRANS: Attagene TRANS-FACTORIAL HepG2 Assay for human Liver X Receptor alpha (LXRa) (AID 2282980); conditions: HepG2 Attagene TRANS reporter, LXRa transactivation
Oxysterols receptor LXR-alpha (Homo sapiens), sequence (Q13133 whole entry, looked up, the tested form may be a part): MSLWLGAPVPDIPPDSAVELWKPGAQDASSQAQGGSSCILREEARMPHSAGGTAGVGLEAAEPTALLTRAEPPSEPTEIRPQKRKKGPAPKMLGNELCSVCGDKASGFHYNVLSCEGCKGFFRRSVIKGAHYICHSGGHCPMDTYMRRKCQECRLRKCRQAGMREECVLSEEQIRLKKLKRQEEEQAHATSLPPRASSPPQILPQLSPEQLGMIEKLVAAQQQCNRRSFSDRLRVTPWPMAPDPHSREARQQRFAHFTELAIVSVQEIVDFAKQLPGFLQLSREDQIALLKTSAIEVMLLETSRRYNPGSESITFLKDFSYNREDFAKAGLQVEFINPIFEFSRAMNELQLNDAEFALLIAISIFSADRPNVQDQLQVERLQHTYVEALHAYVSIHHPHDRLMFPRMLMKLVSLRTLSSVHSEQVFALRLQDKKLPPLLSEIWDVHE
Outline: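 Read-out: reporter transcript levels by RT-PCR plus capillary electrophoresis, fluorescence intensity. Transiently transfected HepG2, exogenous NR-GAL4 chimera, GAL4-UAS reporters; 24 h compound exposure. Activity = increase over DMSO negative control.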

[6] = molecular target: Oxysterols receptor LXR-beta (Homo sapiens) (UniProt P55055); test: ATG_LXRb_TRANS: Attagene TRANS-FACTORIAL HepG2 Assay for human Liver X Receptor beta (LXRb) (AID 2282981); conditions: HepG2 Attagene TRANS GAL4-LXRb reporter, mRNA
Oxysterols receptor LXR-beta (Homo sapiens), sequence (P55055 whole entry, looked up, the tested form may be a part): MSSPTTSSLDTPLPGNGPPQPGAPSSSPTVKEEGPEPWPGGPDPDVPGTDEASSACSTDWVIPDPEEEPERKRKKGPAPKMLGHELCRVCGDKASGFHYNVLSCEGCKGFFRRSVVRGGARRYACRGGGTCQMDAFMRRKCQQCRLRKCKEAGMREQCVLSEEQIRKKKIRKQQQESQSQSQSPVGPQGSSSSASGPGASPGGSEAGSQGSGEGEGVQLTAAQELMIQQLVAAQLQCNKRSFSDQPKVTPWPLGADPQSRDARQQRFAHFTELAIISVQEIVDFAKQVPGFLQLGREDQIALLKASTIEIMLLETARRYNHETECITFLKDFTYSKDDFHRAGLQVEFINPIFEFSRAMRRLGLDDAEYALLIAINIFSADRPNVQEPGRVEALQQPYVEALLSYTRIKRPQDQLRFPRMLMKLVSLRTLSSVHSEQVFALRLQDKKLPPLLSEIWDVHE
Outline: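 HepG2 cells transiently transfected with multiple reporter transcription units carrying chimeric NR-Gal4 proteins acting on GAL4-UAS reporters; compound exposure 24 h. Reporter mRNA quantified by RT-PCR, 6-FAM labelling, HpaI digestion and capillary electrophoresis; gain of signal versus DMSO.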

[7] = ATG_M_06_TRANS: Attagene TRANS-FACTORIAL HepG2 Assay for M06 Transcription Factor (Internal Marker) (AID 2282983); conditions: HepG2 Attagene TRANS M06 internal marker reporter
Outline: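 After a 24 h chemical treatment of transfected HepG2, RNA underwent DNase I treatment, reverse transcription and reporter-specific PCR; labelled, HpaI-digested products were sized by capillary electrophoresis. Signal increase relative to DMSO defined activity.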

[8] = molecular target: Transcriptional activator Myb (Homo sapiens) (UniProt P10242); test: ATG_Myb_CIS: Attagene CIS-FACTORIAL HepG2 Assay for human Myeloblastosis (Myb) Proto-Oncogene Transcription Factor (AID 2282986; active = hit-call score of the fitted dose curve at least 0.9, where 1 is the maximum; inactive = score below 0.9); conditions: HepG2 Attagene CIS-FACTORIAL Myb reporter transcription; actives raise or lower the signal
Transcriptional activator Myb (Homo sapiens), sequence (P10242 whole entry, looked up): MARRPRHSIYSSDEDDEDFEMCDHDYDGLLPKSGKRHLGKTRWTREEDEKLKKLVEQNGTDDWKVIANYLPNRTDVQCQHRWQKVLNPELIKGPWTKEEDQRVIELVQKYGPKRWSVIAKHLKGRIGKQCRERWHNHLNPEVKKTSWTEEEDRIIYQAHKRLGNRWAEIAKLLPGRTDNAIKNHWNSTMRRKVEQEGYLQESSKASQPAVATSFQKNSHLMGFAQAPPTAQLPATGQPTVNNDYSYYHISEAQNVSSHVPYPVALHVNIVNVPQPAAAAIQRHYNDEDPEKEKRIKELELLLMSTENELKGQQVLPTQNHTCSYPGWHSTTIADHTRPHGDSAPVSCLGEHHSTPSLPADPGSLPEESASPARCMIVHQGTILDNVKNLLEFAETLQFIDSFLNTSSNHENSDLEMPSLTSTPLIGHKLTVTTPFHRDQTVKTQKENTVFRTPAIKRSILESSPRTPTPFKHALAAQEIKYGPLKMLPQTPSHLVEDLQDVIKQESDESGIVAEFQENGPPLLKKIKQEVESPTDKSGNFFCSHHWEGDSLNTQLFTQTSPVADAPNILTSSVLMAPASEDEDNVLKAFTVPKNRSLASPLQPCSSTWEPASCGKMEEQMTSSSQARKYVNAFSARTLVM
Outline: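 Reporter mRNA is quantified by RT-PCR and capillary electrophoresis 24 h after dosing HepG2 cells transfected with cis-regulated reporter units, which track endogenous transcription factor activity. Gain and loss of signal are fitted versus DMSO baseline.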

[9] = molecular target: Nuclear respiratory factor 1 (Homo sapiens) (UniProt Q16656); test: ATG_NRF1_CIS: Attagene CIS-FACTORIAL HepG2 Assay for human Nuclear Respiratory Factor 1 (NRF1) Orphan Gene (AID 2282987; active = hit-call score of the fitted dose curve at least 0.9, where 1 is the maximum; inactive = score below 0.9); conditions: HepG2 NRF1 cis-element reporter, Attagene multiplex; actives raise or lower the signal
Outline: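 Endogenous NRF1-driven reporter transcription in transfected HepG2 cells after 24 h treatment. Readout: RT-PCR products, 6-FAM labelled and resolved by capillary electrophoresis; changes fitted both directions relative to DMSO.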

[10] = ATG_NFI_CIS: Attagene CIS-FACTORIAL HepG2 Assay for human Nuclear Factor I (NFI) (AID 2282989; active = hit-call score of the fitted dose curve at least 0.9, where 1 is the maximum; inactive = score below 0.9); conditions: HepG2 cis-regulatory reporter, NFI response element transcription; actives raise or lower the signal
Outline: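 HepG2, transient MRTU, 24 h exposure; RNA→cDNA→PCR→FAM label→HpaI→CE fluorescence. Bidirectional fit, DMSO = baseline.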

[11] = molecular target: Myc proto-oncogene protein (Homo sapiens) (UniProt P01106); test: ATG_Myc_CIS: Attagene CIS-FACTORIAL HepG2 Assay for human Myelocytomatosis (Myc) Proto-Oncogene Transcription Factor (AID 2282990; active = hit-call score of the fitted dose curve at least 0.9, where 1 is the maximum; inactive = score below 0.9); conditions: HepG2, Attagene cis-reporter transcription factor activity; actives raise or lower the signal
Myc proto-oncogene protein (Homo sapiens), sequence (P01106 whole entry, looked up): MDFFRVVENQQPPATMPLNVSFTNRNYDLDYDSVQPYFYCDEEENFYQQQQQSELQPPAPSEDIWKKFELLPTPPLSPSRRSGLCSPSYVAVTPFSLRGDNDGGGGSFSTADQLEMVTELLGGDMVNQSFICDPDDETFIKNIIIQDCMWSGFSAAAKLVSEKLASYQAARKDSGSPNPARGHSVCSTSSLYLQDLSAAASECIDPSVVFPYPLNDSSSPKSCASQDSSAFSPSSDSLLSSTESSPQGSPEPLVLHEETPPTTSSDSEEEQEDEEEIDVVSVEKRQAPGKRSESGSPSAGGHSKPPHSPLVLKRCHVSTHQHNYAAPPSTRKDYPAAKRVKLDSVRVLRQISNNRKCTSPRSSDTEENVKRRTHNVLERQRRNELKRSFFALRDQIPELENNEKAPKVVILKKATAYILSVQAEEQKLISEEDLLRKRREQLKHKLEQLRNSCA
Outline: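 Multiplexed cis-reporter transcription in HepG2 cells after 24 h chemical treatment. Reporter mRNA measured by RT-PCR and capillary electrophoresis fluorescence; activity fitted bidirectionally against DMSO control.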

[12] = ATG_M_19_TRANS: Attagene TRANS-FACTORIAL HepG2 Assay for M19 Transcription Factor (Internal Marker) (AID 2282974); conditions: HepG2 Attagene TRANS-FACTORIAL M19 internal marker reporter
Outline: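 Background-control readout: after 24 h chemical exposure of transfected HepG2 carrying GAL4-driven reporter units, RNA was reverse-transcribed, amplified, fluorescently labeled and sized by capillary electrophoresis; gain-of-signal fit against DMSO.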

[13] = ATG_GAL4_TRANS: Attagene TRANS-FACTORIAL HepG2 Assay for GAL4 (Internal Marker) (AID 2282976); conditions: HepG2 Attagene TRANS GAL4 internal marker reporter
Outline: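 RT-PCR/capillary electrophoresis readout of reporter mRNA. HepG2, transient MRTU transfection (GAL4-UAS reporters), 24 h compound exposure. Background-control endpoint, positive direction vs DMSO baseline.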

[14] = molecular target: Estrogen-related receptor gamma (Homo sapiens) (UniProt P62508); test: ATG_ERRg_TRANS: Attagene TRANS-FACTORIAL HepG2 Assay for human Estrogen-Related Receptor gamma (ERRg) (AID 2282977); conditions: HepG2 Attagene TRANS reporter, ERRg transactivation;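 note: hits increase reporter signal over DMSO so potencies reflect activators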
Outline: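 HepG2 cells transiently transfected with multiplexed GAL4-UAS reporter units and chimeric NR-Gal4 constructs were exposed to test chemicals for 24 h. Reporter mRNA was measured by RT-PCR, 6-FAM primer extension, HpaI digestion and capillary electrophoresis; gain-of-signal versus DMSO.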

[15] = molecular target: Steroid hormone receptor ERR1 (Homo sapiens) (UniProt P11474); test: ATG_ERRa_TRANS: Attagene TRANS-FACTORIAL HepG2 Assay for human Estrogen-Related Receptor alpha (ERRa) (AID 2282971); conditions: HepG2 Attagene TRANS reporter, ERRa transactivation
Steroid hormone receptor ERR1 (Homo sapiens), sequence (P11474 whole entry, looked up, the tested form may be a part): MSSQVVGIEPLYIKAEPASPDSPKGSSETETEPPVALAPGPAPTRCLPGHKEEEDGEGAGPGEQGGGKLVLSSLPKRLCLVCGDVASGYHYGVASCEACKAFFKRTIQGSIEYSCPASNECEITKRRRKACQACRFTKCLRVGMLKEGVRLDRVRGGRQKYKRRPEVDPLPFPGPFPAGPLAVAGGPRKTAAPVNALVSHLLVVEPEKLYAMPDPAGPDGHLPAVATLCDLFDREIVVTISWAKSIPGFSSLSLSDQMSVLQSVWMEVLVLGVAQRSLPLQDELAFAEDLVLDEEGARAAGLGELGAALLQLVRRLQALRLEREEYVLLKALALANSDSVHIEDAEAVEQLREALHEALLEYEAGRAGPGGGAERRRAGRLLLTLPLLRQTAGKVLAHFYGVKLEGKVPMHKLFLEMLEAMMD
Outline: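 Transfected HepG2, 24 h dosing, ERRa-Gal4 chimera driving GAL4-UAS reporter. Readout: reporter mRNA via RT-PCR plus capillary electrophoresis (fluorescence). Positive direction vs DMSO control.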

[16] = molecular target: Androgen receptor (Homo sapiens) (UniProt P10275); test: ATG_AR_TRANS: Attagene TRANS-FACTORIAL HepG2 Assay for human Androgen Receptor (AR) (AID 2282973); conditions: HepG2 Attagene TRANS-FACTORIAL AR reporter transcription
Outline: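 Readout is reporter transcript abundance, quantified by fluorescent RT-PCR products separated on capillary electrophoresis. Human HepG2 liver cells carried transiently transfected NR-Gal4 chimera plus GAL4-UAS reporter constructs and were dosed for 24 h; activity scored upward versus DMSO.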

[17] = molecular target: Hepatocyte nuclear factor 4-alpha (Homo sapiens) (UniProt P41235); test: ATG_HNF4a_TRANS: Attagene TRANS-FACTORIAL HepG2 Assay for human Hepatocyte Nuclear Factor 4 alpha (HNF4a) (AID 2282982); conditions: HepG2 HNF4a transactivation reporter, mRNA readout
Outline: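 HepG2 cells transiently transfected with multiplexed GAL4-UAS reporter units responsive to chimeric NR-GAL4 proteins; compound exposure 24 h. Reporter mRNA quantified by RT-PCR, 6-FAM labelling, HpaI digestion and capillary electrophoresis; gain of signal versus DMSO baseline.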

[18] = ATG_M_32_TRANS: Attagene TRANS-FACTORIAL HepG2 Assay for M32 Transcription Factor (Internal Marker) (AID 2282984); conditions: HepG2 Attagene TRANS M32 internal marker reporter;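 note: transcript level of a background control reporter unit measured by RT-PCR and capillary electrophoresis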
Outline: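 HepG2 cells transiently transfected with multiple GAL4-UAS reporter transcription units, dosed for 24 hours; reporter mRNA quantified by RT-PCR, 6-FAM primer extension, HpaI digestion and capillary electrophoresis. Gain-of-signal fitted versus DMSO baseline; internal background-control marker.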

[19] = molecular target: Nuclear receptor subfamily 4 group A member 2 (Homo sapiens) (UniProt P43354); test: ATG_NURR1_TRANS: Attagene TRANS-FACTORIAL HepG2 Assay for human Nuclear Receptor Related Protein 1 (NURR1) (AID 2282985); conditions: HepG2 Attagene TRANS reporter, mRNA readout
Nuclear receptor subfamily 4 group A member 2 (Homo sapiens), sequence (P43354 whole entry, looked up, the tested form may be a part): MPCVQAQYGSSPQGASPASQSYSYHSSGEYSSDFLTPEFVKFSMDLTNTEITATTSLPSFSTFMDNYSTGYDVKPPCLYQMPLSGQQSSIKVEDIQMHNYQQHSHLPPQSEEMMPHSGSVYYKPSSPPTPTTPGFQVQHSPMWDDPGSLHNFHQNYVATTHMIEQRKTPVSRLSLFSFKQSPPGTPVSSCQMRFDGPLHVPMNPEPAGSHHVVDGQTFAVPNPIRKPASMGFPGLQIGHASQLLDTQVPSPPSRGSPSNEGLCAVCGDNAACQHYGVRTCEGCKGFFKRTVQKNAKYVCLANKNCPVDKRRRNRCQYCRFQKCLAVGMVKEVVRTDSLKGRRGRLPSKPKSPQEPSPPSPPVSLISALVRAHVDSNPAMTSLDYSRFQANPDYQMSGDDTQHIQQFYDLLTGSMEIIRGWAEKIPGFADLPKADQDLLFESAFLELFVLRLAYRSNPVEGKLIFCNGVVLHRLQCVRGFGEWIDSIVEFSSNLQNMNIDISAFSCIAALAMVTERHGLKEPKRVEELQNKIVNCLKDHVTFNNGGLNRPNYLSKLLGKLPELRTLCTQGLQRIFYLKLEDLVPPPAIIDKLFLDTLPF
Outline: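 HepG2 cells transiently transfected with GAL4-UAS reporter units and chimeric NR-Gal4 constructs; chemical exposure 24 h. Reporter mRNA quantified by RT-PCR, fluorescent labelling and capillary electrophoresis; gain of signal fitted relative to DMSO baseline.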

Measured: AC50

CCCCCCCCCCCCN(C)C
active: [2] 53.9 µM | [9] 54.2 µM | [10] 57.2 µM | [11] 50.9 µM
inactive: [1] | [3] | [4] | [5] | [6] | [7] | [8]

Clc1cccc(Cl)c1
inactive: [2] | [12] | [13] | [14] | [3] | [8] | [9] | [10] | [11]

C=CC(=O)[O][Sn]([CH2]CCC)([CH2]CCC)[CH2]CCC
active: [2] 0.412 µM | [19] 0.00109 µM | [10] 0.179 µM
not listed: [1] | [7] | [13] | [14]
inactive: all other assays above

C=CC(F)(C(F)(F)F)C(F)(F)C(F)(F)F (centres undefined)
inactive: [15] | [2] | [4] | [5] | [6] | [17] | [9] | [10] | [11]

Brc1ccc(Oc2c(Br)cc(Br)cc2Br)c(Br)c1
not listed: [1] | [5] | [11] | [14] | [19]
inactive: all other assays above

Brc1ccc(Br)cc1
inactive: [2] | [12] | [13] | [14] | [17] | [8] | [9] | [10]

CCOC(=O)OC1=C(c2cc(C)ccc2C)C(=O)NC12CCC(OC)CC2 (centres undefined)
not listed: [5] | [8] | [12] | [13] | [14] | [15] | [16]
inactive: all other assays above

O=[N+]([O-])c1ccccc1O
not listed: [1] | [4] | [5] | [6] | [14] | [16]
inactive: all other assays above

O=c1nc(O)n(Cl)c(=O)n1Cl
not listed: [1] | [3] | [4] | [5] | [6] | [16]
inactive: all other assays above

O=c1[nH]c(=O)n(Cl)c(=O)n1Cl
not listed: [1] | [4] | [16] | [17]
inactive: all other assays above
